Data as given in PubChem BioAssay (Tox21).
Results filed as inconclusive are left out. Active and inactive are the calls of the source. Unless noted, the call rests on the fitted dose curve; in most records, active means well fitted curve in the direction sought with a large enough effect in the repeat runs; inconclusive means weak or mixed curves; inactive means no such curve, though single readings can be large; an effect the other way counts as inactive or inconclusive.

Experiments:
[1] = qHTS assay to identify small molecule antagonists of the estrogen related receptor (ERR) signaling pathway from Tox21 library - cell viability counter screen (AID 1224834); further: nearly all actives have a fitted effect of over 30% in size
How it was run: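 Counter screen run in ERR cells (2,000 cells/well): cells pre-incubated 6 h, then treated with compounds for 17.5 h at 37 C. Fluorescence was read 30 min after CellTiter-Fluor addition.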

[2] = target: Luciferin 4-monooxygenase (Photinus pyralis) (UniProt P08659); experiment: qHTS assay to identify small molecule inhibitors of firefly luciferase (AID 1224835); further: nearly all actives have a fitted effect of over 25% in size; further: potency means the concentration at half of the fitted maximal effect
Chain of Luciferin 4-monooxygenase (Photinus pyralis) (P08659 whole entry, looked up): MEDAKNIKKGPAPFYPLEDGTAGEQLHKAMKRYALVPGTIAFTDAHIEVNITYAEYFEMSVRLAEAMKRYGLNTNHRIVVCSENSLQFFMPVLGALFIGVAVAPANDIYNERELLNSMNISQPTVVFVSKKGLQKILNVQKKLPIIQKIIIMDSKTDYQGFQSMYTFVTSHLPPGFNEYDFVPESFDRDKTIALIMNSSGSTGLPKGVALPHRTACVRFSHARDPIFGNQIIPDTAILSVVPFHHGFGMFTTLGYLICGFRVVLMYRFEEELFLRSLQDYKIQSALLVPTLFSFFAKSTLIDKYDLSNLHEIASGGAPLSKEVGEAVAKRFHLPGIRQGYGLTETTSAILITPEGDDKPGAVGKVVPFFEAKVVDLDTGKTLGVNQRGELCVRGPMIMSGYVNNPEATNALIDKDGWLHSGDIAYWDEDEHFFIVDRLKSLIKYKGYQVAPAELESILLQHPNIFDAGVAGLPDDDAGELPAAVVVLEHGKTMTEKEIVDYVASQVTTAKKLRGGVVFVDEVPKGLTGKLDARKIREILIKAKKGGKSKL
How it was run: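 Quantitative HTS format; KM concentrations of both substrates. Purified P. pyralis FLuc activity quantified from luminescence images.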

[3] = qHTS assay to identify small molecule agonists of the constitutive androstane receptor (CAR) signaling pathway - cell viability counter screen (AID 1224836); further: series mostly up to about 92 µM; nearly all actives have a fitted effect of over 45% in size
How it was run: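 HepG2-CYP2B6-hCAR, 2500 cells/well, 4 h pre-incubation; cpd 15 conc + PK11195 0.75 uM final; 23 h, 37 C/5% CO2; CellTiter-Fluor, fluorescence.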

[4] = qHTS assay to identify small molecule antagonists of the constitutive androstane receptor (CAR) signaling pathway - cell viability counter screen (AID 1224837); further: series mostly up to about 92 µM; nearly all actives have a fitted effect of over 45% in size
How it was run: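 CITCO at 50 nM final was added alongside compounds (15 concentrations) to double-stable hCAR/CYP2B6-2.2kb HepG2 cells. Following 23 hr at 37 C, cell viability was quantified by CellTiter-Fluor fluorescence intensity.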

[5] = target: Nuclear receptor subfamily 1 group I member 3 (Homo sapiens) (UniProt Q14994); experiment: qHTS assay to identify small molecule antagonists of the constitutive androstane receptor (CAR) signaling pathway (AID 1224838); further: nearly all actives have a fitted effect of over 40% in size
Chain of Nuclear receptor subfamily 1 group I member 3 (Homo sapiens) (Q14994 whole entry, looked up): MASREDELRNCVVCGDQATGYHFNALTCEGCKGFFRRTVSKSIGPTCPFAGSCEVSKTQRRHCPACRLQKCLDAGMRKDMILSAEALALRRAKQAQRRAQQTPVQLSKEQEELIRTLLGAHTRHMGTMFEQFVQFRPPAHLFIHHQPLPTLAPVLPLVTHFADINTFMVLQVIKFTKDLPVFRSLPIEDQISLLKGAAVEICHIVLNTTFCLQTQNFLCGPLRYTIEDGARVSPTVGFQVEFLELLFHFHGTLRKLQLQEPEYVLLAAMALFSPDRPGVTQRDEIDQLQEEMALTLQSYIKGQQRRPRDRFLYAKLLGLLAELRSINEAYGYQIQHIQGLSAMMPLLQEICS
How it was run: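 Inhibition of CITCO-driven (50 nM final) CYP2B6 reporter expression is measured in HepG2 cells stably carrying hCAR. Fifteen compound concentrations are applied for 24 h at 37 C, followed by luciferase luminescence.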

[6] = target: Nuclear receptor subfamily 1 group I member 3 (Homo sapiens) (UniProt Q14994); experiment: qHTS assay to identify small molecule agonists of the constitutive androstane receptor (CAR) signaling pathway (AID 1224839); further: nearly all actives have a fitted effect of over 15% in size; further: potency means the concentration at half of the fitted maximal effect; on activation: series mostly up to about 92 µM
How it was run: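 HepG2-CYP2B6-hCAR cells, 2500/well, 4 h pre-incubation; compounds 15 conc.; PK11195 0.75 uM final; 24 h, 37 C/5% CO2; ONE-Glo luciferase read.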

[7] = qHTS assay to identify small molecule antagonists of the estrogen related receptor signaling pathway with the pleiotropic PPARgamma coactivator (PGC) from Tox21 10K library (AID 1224841; call rule not given here; further: series mostly up to about 92 µM; actives are mostly falling curves and most rising ones were filed inactive; nearly all actives have a fitted effect of over 50% in size)
How it was run: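 One-Glo luminescence, measured after half an hour at room temperature, quantified reporter output of PGC/ERR cells. These had been plated at 2,000 per well, incubated 6 h, dosed with compounds in DMSO, then kept 18 h at 37 C.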

[8] = qHTS assay to identify small molecule agonists of the estrogen related receptor signaling pathway with the pleiotropic PPARgamma coactivator (PGC) from Tox21 10K library (AID 1224842); further: nearly all actives have a fitted effect of over 15% in size
How it was run: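 PGC/ERR reporter cells (NTP line) were seeded 2,000 per well, rested 6 h at 37 C/5% CO2, then pin-dosed with compounds in DMSO for 18 h at 37 C; luciferase read by One-Glo luminescence after 30 min at room temperature.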

[9] = qHTS assay to identify small molecule agonists of the hypoxia (HIF-1) signaling pathway - cell viability counter screen (AID 1224844; calls by dose curve; further: nearly all actives have a fitted effect of over 50% in size; further: potency means the concentration at half of the fitted maximal effect)
How it was run: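 In this counter screen, HRE-bla ME-180 cell viability after 17 hrs of compound exposure at 37C was read by CellTiter-Glo luminescence, multiplexed with the beta-lactamase reporter measurement.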

[10] = qHTS assay to identify small molecule agonists of H2AX (AID 1224845; active means well fitted activation curve with a large enough effect in the signal ratio in the repeat runs, not every such curve was filed as active; the % refers to the signal ratio)
How it was run: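 Wild-type CHO-K1 cells plated overnight, then exposed 3 hr at 37C to compounds at 15 concentrations (0.76% DMSO). Lysed, then HTRF anti-pH2AX(S139)-cryptate/anti-H2AX-d2 detection after 24 hr at room temperature; emissions 665 and 620 nm.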

[11] = qHTS assay to identify small molecule agonists of the hypoxia (HIF-1) signaling pathway (AID 1224846; active means well fitted activation curve with a large enough effect in the signal ratio in the repeat runs, not every such curve was filed as active; the % refers to the signal ratio)
How it was run: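 ME-180 HRE-bla reporter cells; compounds in DMSO, 17 h at 37C; read-out beta-lactamase via CCF4-AM FRET.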

[12] = qHTS assay to identify small molecule antagonists of the estrogen related receptor (ERR) signaling pathway from Tox21 library (AID 1224848); further: nearly all actives have a fitted effect of over 50% in size
How it was run: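 Tox21 10K compounds in DMSO tested for ERR pathway antagonism in NTP's ERR cell line; 18 h, 37 C exposure; ONE-Glo luminescence.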

[13] = qHTS assay to identify small molecule agonists of the estrogen related receptor (ERR) signaling pathway from Tox21 library (AID 1224849; calls by dose curve; further: nearly all actives have a fitted effect of over 15% in size)
How it was run: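 Luciferase activity in ERR pathway reporter cells served as the agonist readout; exposure lasted 18 h at 37 C, with ONE-Glo detection after 30 min at room temperature.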

[14] = qHTS RealTime-Glo MT Cell Viability Assay in HepG2 cells - 24 hour (AID 1224867); further: nearly all actives have a fitted effect of over 50% in size
How it was run: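 Cells + NanoLuc/prosubstrate dispensed (600 cells/well) → 5 h at 37 C/5% CO2 → compounds in DMSO transferred → 40 h incubation at 37 C, luminescence read at 0, 8, 16, 24, 32, 40 h.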

[15] = qHTS RealTime-Glo MT Cell Viability Assay in HEK293 cells - 32 hour (AID 1224868)
How it was run: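 Tox21 10K qHTS, HEK293, 600 cells/well, RealTime-Glo reagent co-dispensed with cells; 5 h preincubation, compound by pintool, 37 C, luminescence at 0–40 h.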

[16] = A CellTox Green Cytotoxicity Assay to monitor cytotoxicity in HEK293 cells - 0 hour (AID 1224869); further: nearly all actives have a fitted effect of over 50% in size
How it was run: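 Real-time, in one plate: 600 HEK293 cells/well with dead-cell DNA dye, pinned compound after 5 h, 37 C incubation over 40 h; viable cells give no appreciable fluorescence.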

[17] = qHTS RealTime-Glo MT Cell Viability Assay in HepG2 cells - 40 hour (AID 1224870); further: nearly all actives have a fitted effect of over 50% in size
How it was run: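 HepG2 cells mixed with RealTime-Glo MT reagents (NanoLuc plus cell-permeant prosubstrate) were seeded at 600 cells/well, incubated 5 h at 37 C/5% CO2, then pinned with compounds in DMSO; nonlytic luminescence tracked viability during 40 h treatment.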

[18] = qHTS assay to identify small molecule antagonists of the estrogen related receptor signaling pathway with the pleiotropic PPARgamma coactivator (PGC) from Tox21 10K library - cell viability counter screen (AID 1224840; active means well fitted cell-killing curve with a large enough effect in the repeat runs, not every such curve was filed as active; further: nearly all actives have a fitted effect of over 40% in size)
How it was run: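 Readout: fluorescence intensity from CellTiter-Fluor after 30 min at 37 C/5% CO2. Preceded by 17.5 h treatment of PGC/ERR cells with DMSO-dissolved compounds, added 6 h post-seeding.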

[19] = target: Thyrotropin receptor (Homo sapiens) (UniProt P16473); experiment: qHTS assay to identify small molecule agonists of the thyroid stimulating hormone receptor (TSHR) signaling pathway (AID 1224843; calls by dose curve; further: nearly all actives have a fitted effect of over 45% in size)
Chain of Thyrotropin receptor (Homo sapiens) (P16473 whole entry, looked up): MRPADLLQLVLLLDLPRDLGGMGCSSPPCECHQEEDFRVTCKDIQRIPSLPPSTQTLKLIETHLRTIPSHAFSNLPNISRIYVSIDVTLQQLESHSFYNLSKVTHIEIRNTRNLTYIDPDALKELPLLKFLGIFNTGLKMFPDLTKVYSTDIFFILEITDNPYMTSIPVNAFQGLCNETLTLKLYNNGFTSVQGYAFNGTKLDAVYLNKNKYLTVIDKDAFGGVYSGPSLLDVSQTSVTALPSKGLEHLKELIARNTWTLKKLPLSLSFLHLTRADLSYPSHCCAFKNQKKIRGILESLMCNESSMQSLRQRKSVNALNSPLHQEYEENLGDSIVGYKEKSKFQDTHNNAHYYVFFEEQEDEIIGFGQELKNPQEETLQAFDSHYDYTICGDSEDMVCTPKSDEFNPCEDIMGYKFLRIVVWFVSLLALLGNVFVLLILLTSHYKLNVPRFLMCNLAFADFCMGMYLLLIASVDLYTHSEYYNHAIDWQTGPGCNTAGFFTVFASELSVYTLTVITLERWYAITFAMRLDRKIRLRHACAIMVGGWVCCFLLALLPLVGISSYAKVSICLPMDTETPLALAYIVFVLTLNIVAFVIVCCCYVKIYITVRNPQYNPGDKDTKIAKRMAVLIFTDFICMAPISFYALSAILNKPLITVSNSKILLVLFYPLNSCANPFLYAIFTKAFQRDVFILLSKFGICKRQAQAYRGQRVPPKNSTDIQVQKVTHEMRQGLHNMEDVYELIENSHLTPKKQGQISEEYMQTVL
How it was run: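 Using 15 concentrations per compound in triplicate, cAMP production was monitored in TSHR-HEK293 cells after 30 min compound incubation at RT; HTRF reagents followed, with fluorescence intensity recorded after 1 h.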

[20] = qHTS assay to identify small molecule agonists of H2AX - cell viability counter screen (AID 1224847; calls by dose curve; further: top concentration of the series differs between compounds; nearly all actives have a fitted effect of over 30% in size)
How it was run: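 Cells plated first: CHO-K1, 1000 per well in 10% FBS medium, incubated overnight at 37C. Then 15-point compound titration added (final DMSO 0.76%) for 3 hr. Finally CellTiter-Glo added and luminescence read.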

Measured: Potency

CCCCCCCCN1CCCC1=O
active: [6] 30.6 µM
not listed: [18] | [19] | [20]
inactive: all other assays above

NCCCC(N)(C(=O)O)C(F)F (stereo unspecified)
not listed: [5] | [6] | [7] | [8] | [11] | [12] | [13] | [17]
inactive: all other assays above

C=COC(=O)C(C)(CC)CCC(C)C (stereo unspecified)
not listed: [7] | [8] | [10] | [12] | [13] | [14] | [18] | [19]
inactive: all other assays above

CN(C)CCCN(C)CCCN(C)C
not listed: [5] | [6] | [7] | [8] | [12] | [13] | [14] | [17]
inactive: all other assays above

CC(C)CCCO
not listed: [5] | [6] | [7] | [8] | [12] | [13]
inactive: all other assays above

CCN1C=CN(C)C1C (stereo unspecified)
not listed: [5] | [6] | [7] | [19]
inactive: all other assays above

CCCC(=O)O[C@]1(C(=O)CC)CC[C@H]2[C@@H]3CCC4=CC(=O)CC[C@]4(C)[C@H]3[C@@H](O)C[C@@]21C
active: [9] 19 µM
not listed: [5] | [6] | [7] | [8] | [12] | [13] | [15] | [19]
inactive: all other assays above

CCN(CC#N)c1cccc(C)c1
not listed: [7] | [8] | [12] | [13] | [14] | [18] | [19] | [20]
inactive: all other assays above

CCO[Si](OCC)(OCC)c1ccccc1
not listed: [5] | [6] | [15] | [19] | [20]
inactive: all other assays above

CCCCCC(C)N (stereo unspecified)
not listed: [6] | [7] | [8] | [12] | [13] | [17]
inactive: all other assays above

CN1CCC(=C2c3ccccc3CCc3cccnc32)CC1
not listed: [7] | [8] | [12] | [13] | [18] | [19]
inactive: all other assays above

CCCCCCCCCCCCSC
not listed: [6] | [7] | [8] | [12] | [13] | [19]
inactive: all other assays above

O=[N+]([O-])c1cncn1CCN1CCOCC1
not listed: [5] | [7] | [8] | [12] | [13] | [20]
inactive: all other assays above

CNC(=O)Nc1ccc(Cl)c(Cl)c1
active: [2] 56.4 µM
not listed: [6] | [7] | [8] | [12] | [13]
inactive: all other assays above

[Ca+2]
not listed: [5] | [6] | [7] | [8] | [12] | [13] | [19]
inactive: all other assays above
